Assay results: PubChem BioAssay (NCATS)
Records with an inconclusive call do not appear. The source made the active and inactive calls. Calls follow the shape of the dose curve; as a rule, active = well fitted curve in the direction sought with a large enough effect; inconclusive = small, poorly fitted or top-dose-only effect, or another doubt; inactive = no such curve, though single readings can be large; an effect the other way counts as inactive or inconclusive.

Key:
[1] = target: Glutathione peroxidase 1 (Homo sapiens) (UniProt P07203); experiment: Primary qHTS Assay for Inhibitors of Recombinant Selenoprotein Glutathione Peroxidase 1 (GPX1) (AID 1845191); also: nearly all actives have a fitted effect of over 65% in size; also: potency is read from the fitted curve at half-maximal effect; as to activity, negative = inhibition: % is scaled to controls: 0 for no effect and ±100 for the full control effect
Glutathione peroxidase 1 (Homo sapiens), sequence (P07203 whole entry, looked up): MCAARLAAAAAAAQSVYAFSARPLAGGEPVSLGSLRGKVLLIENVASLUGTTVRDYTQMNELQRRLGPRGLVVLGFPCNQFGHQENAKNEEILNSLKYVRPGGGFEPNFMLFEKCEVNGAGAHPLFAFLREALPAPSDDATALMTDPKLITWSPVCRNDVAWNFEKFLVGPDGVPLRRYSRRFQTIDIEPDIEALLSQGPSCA
Procedure, shortened: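 GR-coupled readout: NADPH consumption tracked by fluorescence, ex 340/em 450 nm, at t=0 and after 15 min at RT. Final mix 10 nM GPX1, 1 mM GSH, 0.5 mM CHP, 0.5 mM NADPH, 100 nM GR, 0.01% BSA, following 30 min enzyme–compound preincubation.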

[2] = target: Phospholipid hydroperoxide glutathione peroxidase GPX4 (Homo sapiens) (UniProt P36969); experiment: Primary qHTS Assay for Inhibitors of Recombinant Selenoprotein Glutathione Peroxidase 4 (GPX4) (AID 1845192); also: nearly all actives have a fitted effect of over 65% in size; also: potency is read from the fitted curve at half-maximal effect; as to activity change, negative = inhibition: series mostly up to about 50 µM; % is scaled to controls: 0 for no effect and ±100 for the full control effect
Phospholipid hydroperoxide glutathione peroxidase GPX4 (Homo sapiens), sequence (P36969 whole entry, looked up): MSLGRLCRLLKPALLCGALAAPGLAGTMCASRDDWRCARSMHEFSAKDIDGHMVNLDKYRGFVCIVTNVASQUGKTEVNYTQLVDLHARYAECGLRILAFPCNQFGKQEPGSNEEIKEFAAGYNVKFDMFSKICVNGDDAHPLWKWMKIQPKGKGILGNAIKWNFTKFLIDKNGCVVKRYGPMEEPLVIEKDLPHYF
Procedure, shortened: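 Steps: GPX4 plus compound, 30 min RT; add GR/GSH/NADPH master mix; start with cumene hydroperoxide; read 340/450 nm fluorescence at 0 and 15 min. Finals were 200 nM GPX4, 1 mM GSH, 0.5 mM CHP, 0.5 mM NADPH, 100 nM GR.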

[3] = target: Luciferin 4-monooxygenase (Photinus pyralis) (UniProt P08659); experiment: Primary firefly luciferase (FLuc) qHTS assay for identification of artifact compounds. (AID 1845220); also: nearly all actives have a fitted effect of over 60% in size;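 as to activity change, negative = inhibition: series mostly up to about 54 µM; plate controls were DMSO vehicle for no effect and no enzyme for full effect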
Procedure, shortened: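 Enzymatic FLuc inhibition assay: compounds pre-exposed to luciferin/ATP (10 uM each) for 15 min, then purified P. pyralis enzyme at 10 nM added. Read-out: luminescence at 5 min.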

[4] = Primary fluorescence-based thiol-reactive (MSTI) qHTS assay for identification of artifact compounds. (AID 1845221); also: nearly all actives have a fitted effect of over 65% in size; also: potency is read from the fitted curve at half-maximal effect;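 as to activity change, negative = thiol reactive: series mostly up to about 54 µM; thiol-reactive compounds lower the probe fluorescence signal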
Procedure, shortened: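 One-hour, room-temperature, dark incubation of compound with 4 uM MSTI in PBS (pH 7.4, 2% DMSO) precedes a fluorescence read at 525 nm excitation, 598 nm emission; Hill-equation fitting yields concentration-response values.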

[5] = system: Nanoluciferase (engineered Oplophorus gracilirostris luciferase); experiment: Primary Nanoluciferase (NLuc) qHTS assay for identification of artifact compounds. (AID 1845222);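 also: NLuc secreted into diluted conditioned medium of S16 cells; series mostly up to about 54 µM; 0% = DMSO and -100% = no enzyme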
Procedure, shortened: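 S16 cell supernatant NLuc, 1:55; cpds qHTS; 15 min RT dark; Nano-Glo substrate 1:100, 5 min; luminescence; Hill fit of % inhibition.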

[6] = Primary redox qHTS assay for identification of artifact compounds. (AID 1845223);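 also: 0% = DMSO and 100% = reference compound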
Procedure, shortened: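 Redox-cycling detection via DTT (250 uM final) oxidation coupled to Amplex Red (25 uM)/HRP (250 mU/mL) in HBSS. 15 min preincubation plus 30 min after DTT, room temperature. Ex/Em 525/598 nm; 4-parameter Hill fit against DMSO and 10 uM DA3003.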

COc1c2c(c(C)c3c1C(=O)OC3)O[C@@]1(C)CC(O)C(C(C)(C)O)[C@](C)(CCC(=O)O)[C@H]1C2 (some centres undefined)
inactive: Potency [1] | Potency [2] | Potency [3] | Potency [4] | Potency [5] | Potency [6]

COc1ccc(-c2ccc3c(N4CCOCC4)nc(N4CC(C)OC(C)C4)nc3n2)cc1CO (centres undefined)
inactive: Potency [3] | Potency [4] | Potency [5] | Potency [6]
active: Potency [1] 18 µM | Potency [2] 22.7 µM

O=C(O)/C=C/c1cc2c(cc1O[C@@H]1O[C@H](CO)[C@@H](O)[C@H](O)[C@H]1O)OCO2
inactive: Potency [1] | Potency [2] | Potency [3] | Potency [4] | Potency [5] | Potency [6]

CC(=O)O[C@H]1C[C@@]2(C)[C@@H](CC[C@H]3[C@@]4(C)C=CC(=O)[C@@H](C)[C@@H]4[C@H](O)C(=O)[C@@]32C)/C1=C(/CCC=C(C)C)C(=O)O
inactive: Potency [1] | Potency [2] | Potency [3] | Potency [4] | Potency [5] | Potency [6]

C[C@H](NC(c1cccc(C[P+](=O)O)c1)[C@H](C)O)c1ccc(Cl)c(Cl)c1 (some centres undefined)
inactive: Potency [1] | Potency [2] | Potency [3] | Potency [4] | Potency [5] | Potency [6]

CCCCOC(=O)NC(=O)C1c2ccccc2Oc2ccccc21
inactive: Potency [1] | Potency [2] | Potency [3] | Potency [4] | Potency [5] | Potency [6]

Cc1cc(N2CCN([C@@H]3CN[C@H](C(=O)N4CCSC4)C3)CC2)n(-c2ccccc2)n1
inactive: Potency [1] | Potency [2] | Potency [3] | Potency [4] | Potency [5] | Potency [6]

Cc1c(F)cc(C(=O)NC2CC2)cc1-c1c(F)cn2c(C(C)(C)C)nnc2c1F
inactive: Potency [1] | Potency [2] | Potency [3] | Potency [4] | Potency [5] | Potency [6]

COc1ccc(/C=C/C(=O)O[C@@H]2[C@@H](O)[C@@H](O)[C@H](O[C@@H]3C=C(CO)[C@H]4[C@H](O[C@@H]5O[C@H](CO)[C@@H](O)[C@H](O)[C@H]5O)OC=C[C@H]43)O[C@H]2C)cc1O
active: Potency [4] 3.98 µM
inactive: Potency [1] | Potency [2] | Potency [3] | Potency [5] | Potency [6]

CC1(CCOC2OC(CO)C(O)C(O)C2O)CCC23OC2(C1)C(O)CC1C(C)(C(=O)O)CCCC13C (centres undefined)
inactive: Potency [1] | Potency [2] | Potency [3] | Potency [4] | Potency [5] | Potency [6]

COc1cc(OC)c(/C=C/S(=O)(=O)Cc2ccc(OC)c(NCC(=O)O)c2)c(OC)c1
active: Potency [4] 3.36 µM
inactive: Potency [1] | Potency [2] | Potency [3] | Potency [5] | Potency [6]

COc1cc(/C=C/C(=O)OC[C@H]2O[C@@](CO)(O[C@H]3O[C@H](CO)[C@@H](O)[C@H](O)[C@H]3O)[C@@H](OC(=O)/C=C/c3ccc(O)c(OC)c3)[C@@H]2O)ccc1O
active: Potency [4] 3.54 µM
inactive: Potency [1] | Potency [2] | Potency [3] | Potency [5] | Potency [6]

C[C@@H]1O[C@@H](O[C@H]2[C@H](OC(=O)[C@]34CCC(C)(C)C[C@H]3C3=CCC5[C@@]6(C)C[C@H](O)[C@H](O[C@@H]7O[C@H](CO)[C@@H](O)[C@H](O)[C@H]7O)[C@@](C)(CO)C6[C@H](O)C[C@@]5(C)[C@]3(C)CC4)OC[C@H](O)[C@@H]2O)[C@H](O)[C@H](O)[C@H]1O[C@@H]1OC[C@@H](O)[C@H](O[C@@H]2OC[C@](O)(CO)[C@H]2O)[C@H]1O (some centres undefined)
inactive: outcome [1] inactive [at 9.52 µM] | outcome [2] inactive [at 9.73 µM] | activity change, negative = inhibition [3] 1.22% [at 11.6 µM] | activity change, negative = thiol reactive [4] 350% [at 11.5 µM] | activity, negative = inhibition [5] 0% [at 11.6 µM] | redox activity (% of DA3003) [6] 8.55% [at 11.5 µM]

CC1(C)CC[C@]2(C(=O)O[C@@H]3O[C@H](CO)[C@@H](O)[C@H](O)[C@H]3O)CC[C@]3(C)C(=CCC4[C@@]5(C)C[C@@H](O)[C@H](O)[C@@](C)(CO)C5CC[C@]43C)C2[C@@H]1O (some centres undefined)
inactive: Potency [1] | Potency [2] | Potency [3] | Potency [5] | Potency [6]
active: Potency [4] 3.16 µM

CC(=O)O[C@]1(C(C)=O)CC[C@H]2[C@@H]3C[C@H](C)C4=CC(=O)C=C[C@]4(C)[C@@]3(F)[C@@H](O)C[C@@]21C
inactive: Potency [1] | Potency [2] | Potency [3] | Potency [4] | Potency [5] | Potency [6]

CCC(=O)O[C@H]1C(C)(C)[C@H]([C@@H](O)C(=O)OC)[C@]2(C)C(=O)[C@@]1(O)[C@H]1O[C@]13C1CC(=O)O[C@@H](c4ccoc4)[C@]1(C)CCC32 (some centres undefined)
inactive: Potency [1] | Potency [2] | Potency [3] | Potency [4] | Potency [5] | Potency [6]

C[C@H]1CC[C@@]2(OC1)O[C@H]1CC3C4CC[C@H]5C[C@@H](O)[C@H](O)C[C@]5(C)C4=CC(=O)[C@]3(C)[C@H]1[C@@H]2C (some centres undefined)
inactive: Potency [1] | Potency [2] | Potency [3] | Potency [4] | Potency [5] | Potency [6]

NC(=O)[C@H](O[C@@H]1O[C@H](CO)[C@@H](O)[C@H](O)[C@H]1O)c1ccccc1
inactive: Potency [1] | Potency [2] | Potency [3] | Potency [5] | Potency [6]
active: Potency [4] 16.5 µM

C/C(=C\CCC(C)CCO)C(=O)O[C@@H]1[C@@H](O)[C@H](OC2OC=C(C(=O)O)C3CCC(C)(O)C23)O[C@H](CO)[C@H]1O (some centres undefined)
active: Potency [4] 8.22 µM
inactive: Potency [1] | Potency [2] | Potency [3] | Potency [5] | Potency [6]
